Compound activity (PubChem)
The list is not random: actives were taken first. Their share in the collection is about 0.86%.
APE1 inh-1 – qHTS Assay for Inhibitors of the Human Apurinic/apyrimidinic Endonuclease 1 (APE1) | Potency, µM (top dose mostly 65.8 µM), hits mostly inhibitors | AID 2517, 2012 | hit rate 0.35% among 350,000 | recombinant APE1, TAMRA/BHQ-2 abasic DNA cleavage fluorescence | DNA repair nuclease/redox regulator APEX1 (Homo sapiens), P27695; note: nearly all actives have a fitted effect of over 55% in size
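Substrate: short duplex with […] THF abasic site, 5'-TAMRA and 3'-BHQ-2, 50 nM final. APE1 at 0.75 nM, preincubated 15 min RT with compound. Fluorescence increase from first to third read measured activity.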
BLM inh-1 – qHTS Assay for Inhibitors of Bloom's syndrome helicase (BLM) | hit rate 0.2% among 350,000 | Potency, µM (doses to about 56.1 µM), actives largely listed as inhibitors | recombinant BLM DNA unwinding, fluorescence dequenching; note: nearly all actives have a fitted effect of over 35% in size
Target sequence (P54132 whole entry, looked up): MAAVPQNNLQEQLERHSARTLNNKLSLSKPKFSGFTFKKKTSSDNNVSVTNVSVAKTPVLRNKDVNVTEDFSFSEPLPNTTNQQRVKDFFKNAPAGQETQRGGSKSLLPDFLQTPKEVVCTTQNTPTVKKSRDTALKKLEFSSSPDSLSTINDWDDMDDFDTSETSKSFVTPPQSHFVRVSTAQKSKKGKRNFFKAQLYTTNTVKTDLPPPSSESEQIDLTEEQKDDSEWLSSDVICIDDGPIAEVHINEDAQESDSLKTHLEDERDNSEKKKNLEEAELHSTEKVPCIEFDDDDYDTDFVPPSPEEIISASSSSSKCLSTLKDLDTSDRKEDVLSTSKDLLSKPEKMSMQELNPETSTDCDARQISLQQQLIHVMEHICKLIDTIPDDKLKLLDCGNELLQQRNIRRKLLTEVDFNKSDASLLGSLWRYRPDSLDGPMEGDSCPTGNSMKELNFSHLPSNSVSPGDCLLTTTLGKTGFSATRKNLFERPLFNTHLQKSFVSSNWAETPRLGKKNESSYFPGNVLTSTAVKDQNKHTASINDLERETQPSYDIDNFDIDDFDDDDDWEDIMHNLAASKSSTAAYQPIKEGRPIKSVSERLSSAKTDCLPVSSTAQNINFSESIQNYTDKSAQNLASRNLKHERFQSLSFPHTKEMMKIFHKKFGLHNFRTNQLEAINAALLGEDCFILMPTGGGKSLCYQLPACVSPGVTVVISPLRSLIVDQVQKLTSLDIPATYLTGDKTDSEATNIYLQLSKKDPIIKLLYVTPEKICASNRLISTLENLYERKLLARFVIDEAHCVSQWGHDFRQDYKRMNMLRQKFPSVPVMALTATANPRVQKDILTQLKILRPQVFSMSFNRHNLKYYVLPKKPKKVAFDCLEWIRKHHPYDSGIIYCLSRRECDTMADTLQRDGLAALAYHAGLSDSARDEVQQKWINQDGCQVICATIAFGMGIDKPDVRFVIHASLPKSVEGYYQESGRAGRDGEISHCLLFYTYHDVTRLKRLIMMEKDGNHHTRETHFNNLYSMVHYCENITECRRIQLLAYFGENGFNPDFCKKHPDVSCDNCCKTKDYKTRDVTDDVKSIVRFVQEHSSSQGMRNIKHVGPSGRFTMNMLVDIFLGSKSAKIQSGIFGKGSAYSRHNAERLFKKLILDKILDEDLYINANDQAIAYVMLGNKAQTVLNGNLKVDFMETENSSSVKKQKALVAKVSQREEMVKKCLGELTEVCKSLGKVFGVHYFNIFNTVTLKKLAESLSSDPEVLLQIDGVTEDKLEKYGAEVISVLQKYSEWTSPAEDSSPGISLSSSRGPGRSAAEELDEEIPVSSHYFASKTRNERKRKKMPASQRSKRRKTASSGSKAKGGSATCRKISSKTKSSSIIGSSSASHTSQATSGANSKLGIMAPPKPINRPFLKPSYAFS
RECQ1 inh-1 – qHTS Assay for Inhibitors of RecQ-Like Dna Helicase 1 (RECQ1); ATP-dependent DNA helicase Q1 (Homo sapiens), P46063; RECQ1 DNA unwinding, red fluorescence kinetic read; Potency, µM (highest dose often 57.3 µM), most hits filed as inhibitors; hit rate 0.54% among 240,000; note: nearly all actives have a fitted effect of over 30% in size
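50 nM RECQ1T1 preincubated 15 min with compound in Tris pH 8.0 buffer with MgCl2, DTT, Tween-20 and 2.5 ug/ml poly(dI-dC); started with 200 nM TAMRA/BHQ-2 forked duplex and 2 mM ATP. Unwinding read as fluorescence (525/598 nm), two reads 2 h apart.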
GLS inh – qHTS for Inhibitors of Glutaminase (GLS) | hit rate 0.21% among 410,000 | GLS enzymatic activity, qHTS titration | AID 624170, 2012 | Potency, µM (titrated, usually from 45.5 µM), most hits filed as inhibitors
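hKGA in 45 mM KH2PO4 pH 8.2, 0.02% Tween-20 with pin-transferred compounds; 1 mM L-glutamine (stock) plus glutamate oxidase/HRP/Amplex Red coupling added. Fluorescence read initially and after 30 min at RT.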
FEN1 inh-1 – qHTS Assay for the Inhibitors of Human Flap endonuclease 1 (FEN1) | P39748 | Recombinant FEN1 flap cleavage, fluorescence, 15 min | Potency, µM (series often up to 114 µM), usual class: inhibitors | hit rate 0.35% among 390,000 | AID 588795, 2011; note: nearly all actives have a fitted effect of over 65% in size
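Reaction started by adding substrate (50 nM final) to 10 nM enzyme after 15 min room-temperature compound preincubation. Reads at 0 and 15 min, with data normalized and fitted to a four-parameter Hill equation.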
Tb PGK inh – qHTS Assay to Find Inhibitors of Phosphoglycerate Kinase; Phosphoglycerate kinase, glycosomal (Trypanosoma brucei brucei), P07378; PGK/GAPDH coupled, Kinase-Glo luminescence, 60 min; Potency, µM (series often up to 57.5 µM), most hits filed as inhibitors; hit rate 0.043% among 380,000; AID 602233, 2012; note: nearly all actives have a fitted effect of over 60% in size
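Luminescent ATP detection (Kinase-Glo Plus) follows a 60-minute room-temperature incubation, with wells lacking PGK as controls. Buffer: 100 mM TEA (pH 7.6), 5 mM MgCl2, 0.01% Tween-20. Coupling enzyme GAPDH (100 nM final) supplies unstable 1,3-BPG in-well.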
DNA dye displace – Counterscreen for APE1 Inhibitors: Fluorescent Dye Displacement Assay. shares compounds with APE1 inh-1. DNA fluorescent dye displacement counterscreen, fluorescence. Potency, µM (top dose mostly 28.5 µM), actives largely listed as inhibitors. hit rate 7% among 480;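 note: loss of thiazole orange fluorescence as the dye is displaced from duplex DNA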
EndoIV counter – Counterscreen for APE1 Inhibitors: qHTS Assay for Inhibitors of Endonuclease IV. shares compounds with APE1 inh-1. E. coli Endo IV, fluorogenic AP-site DNA cleavage. Potency, µM (series often up to 27.1 µM), actives largely listed as inhibitors. hit rate 4% among 560. AID 2565, 2010
APE1 inh-2 – Confirmation qHTS Assay for Inhibitors of the Human Apurinic/apyrimidinic Endonuclease 1 (APE1). AID 2572, 2010. hit rate 44% among 750. Potency, µM (titrated, usually from 57.1 µM), actives largely listed as inhibitors. purified APE1, fluorogenic abasic-site DNA cleavage. shares compounds with APE1 inh-1; note: nearly all actives have a fitted effect of over 30% in size
APE1 FP inh – qHTS FP-Based Assay for Inhibitors of the Human Apurinic/apyrimidinic Endonuclease 1 (APE1) | APE1 binding to TAMRA-labelled double-stranded DNA, fluorescence polarization displacement | hit rate 7% among 480 | Potency, µM (series often up to 28.5 µM), most hits filed as inhibitors | shares compounds with APE1 inh-1
BLM inh-2 – qHTS Confirmation Assay for Inhibitors of Bloom's syndrome helicase (BLM); shares compounds with BLM inh-1; AID 2585, 2010; hit rate 40% among 220; Potency, µM, usual class: inhibitors; BLM DNA unwinding, fluorescence quenching, biochemical;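 note: strand separation dequenches TAMRA so unwinding raises red fluorescence; series mostly up to about 69 µM; nearly all actives have a fitted effect of over 45% in size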
RECQ1 conf – Confirmation qHTS Assay for Inhibitors of RecQ-Like Dna Helicase 1 (RECQ1); shares compounds with RECQ1 inh-1; RECQ1 helicase DNA unwinding, fluorescence; Potency, µM (doses to about 229 µM), usual class: inhibitors; hit rate 28% among 610; AID 2708, 2010; note: nearly all actives have a fitted effect of over 45% in size
RECQ1 ADP FP – Counterscreen for RECQ1 Inhibitors: ADP Fluorescence Polarization Displacement Assay; ADP fluorescence polarization displacement counterscreen; hit rate 27% among 530; Potency, µM (top dose mostly 228 µM), hits mostly inhibitors; shares compounds with RECQ1 inh-1; note: nearly all actives have a fitted effect of over 45% in size
RECQ1 inh-2 – Confirmation qHTS Assay for Inhibitors of RecQ-Like Dna Helicase 1 (RECQ1) - Round 2 Cherry Picks | shares compounds with RECQ1 inh-1 | recombinant RECQ1 DNA unwinding, red fluorescence | Potency, µM (top dose mostly 119 µM), usual class: inhibitors | hit rate 15% among 1,100; note: nearly all actives have a fitted effect of over 50% in size
FEN1 inh-2 – qHTS Assay for the Inhibitors of FEN1: Confirmatory Assay for Cherry-picked Compounds; shares compounds with FEN1 inh-1; FEN1 flap cleavage, TAMRA/BHQ2 fluorogenic DNA substrate; Potency, µM, hits mostly inhibitors; hit rate 79% among 880; AID 720498, 2013; note: nearly all actives have a fitted effect of over 60% in size
Each line names hits and unclear results; the compound was inactive in the other large screens (follow-up assays come after a bar, where shown); ! = a repeat was not active. Calls come from the whole dose curve; as a rule, active = well fitted curve in the direction sought with a large enough effect; inconclusive = small, poorly fitted or top-dose-only effect, or another doubt; inactive = no such curve, though single readings can be large; an effect the other way counts as inactive or inconclusive.

Nc1ccc(C2=Nc3cccc4cccc(c34)N2)cc1	none (no result: Tb PGK inh)
Cc1ccc(CN2C(=O)N/C(=C\c3ccc(-c4ccc(C(=O)O)cc4C)o3)C2=O)cc1	APE1 inh-1 16µM, RECQ1 inh-1 inconclusive, GLS inh inconclusive, FEN1 inh-1 45µM, Tb PGK inh inconclusive | DNA dye displace inconclusive | EndoIV counter inactive | APE1 inh-2 inconclusive | APE1 FP inh inactive | FEN1 inh-2 76
Cc1ccc(C)n1Cc1ccc(C(=O)O)cc1	APE1 inh-1 3.5µM, RECQ1 inh-1 7.1µM, GLS inh 7.1µM, FEN1 inh-1 4µM, Tb PGK inh 3.2µM | APE1 inh-2 14µM | RECQ1 conf 20µM
O=C(Nc1ccc(N2CCOCC2)cc1)c1ccc2nc(-c3ccco3)c(-c3ccco3)nc2c1	none
COCCCOc1cc(C[C@@H](C[C@H](N)[C@@H](O)C[C@H](C(=O)NCC(C)(C)C(N)=O)C(C)C)C(C)C)ccc1OC	none (no result: APE1 inh-1, BLM inh-1, RECQ1 inh-1, FEN1 inh-1, Tb PGK inh)
CCOc1ccccc1-c1nnc2n1N=C(c1ccc(OC)c(OC)c1)CS2	APE1 inh-1 10µM (no result: GLS inh, FEN1 inh-1, Tb PGK inh) | DNA dye displace inconclusive | EndoIV counter inactive | APE1 inh-2 inactive | APE1 FP inh inconclusive | RECQ1 conf inactive
C[N+]1(CC(=O)c2ccc(F)cc2)CCc2ccccc2C1 (stereo unspecified)	none (no result: APE1 inh-1, BLM inh-1, RECQ1 inh-1, GLS inh, Tb PGK inh)
Cc1cc2c(cc1C)N[C@]1(C[C@H]3CCCC(=O)N4CC[C@@H](C1)[C@@H]34)C(=NC1CCCCC1)N2	none (no result: APE1 inh-1, BLM inh-1, RECQ1 inh-1, GLS inh, Tb PGK inh)
O/N=C(/C[n+]1ccsc1)c1ccc(I)cc1	none (no result: APE1 inh-1, BLM inh-1, RECQ1 inh-1, GLS inh, Tb PGK inh)
Cc1ccc(/C=C/C(=O)c2ccc(C)cc2)cc1	none
COC(=O)c1c(NC(=O)COC(=O)[C@@H](NS(=O)(=O)c2cccc(Cl)c2)C(C)C)sc2c1CCC2	none
COc1cccc2c1C(=O)c1c(O)c3c(c(O)c1C2=O)C[C@@](O)(C(C)=O)C[C@@H]3O[C@H]1C[C@H](N)[C@H](O)[C@H](C)O1	APE1 inh-1 25µM!, BLM inh-1 28µM, RECQ1 inh-1 28µM! | DNA dye displace inactive | APE1 inh-2 10µM | APE1 FP inh 2µM | BLM inh-2 36µM | RECQ1 ADP FP 0.63µM | FEN1 inh-2 34
Cc1ccc(NC(=O)CSc2nnc(-c3cccc([S+](=O)([O-])N4CCCC4)c3)n2-c2c(C)cccc2C)cc1	none (no result: BLM inh-1, RECQ1 inh-1, GLS inh, FEN1 inh-1, Tb PGK inh)
O=C1NC(=O)/C(=C/c2cccn2-c2ccc(P(=O)(O)O)cc2)N1	none (no result: BLM inh-1, RECQ1 inh-1, GLS inh, FEN1 inh-1, Tb PGK inh)
CC(=O)[C@]1(O)Cc2c(O)c3c(c(O)c2[C@@H](O[C@H]2C[C@H](N)[C@H](O)[C@H](C)O2)C1)C(=O)c1c(O)cccc1C3=O	APE1 inh-1 25µM, BLM inh-1 28µM, RECQ1 inh-1 28µM (no result: FEN1 inh-1, Tb PGK inh) | DNA dye displace inactive | APE1 inh-2 7.9µM | APE1 FP inh 1.4µM | RECQ1 conf 100µM | RECQ1 ADP FP 0.89µM
N=C1/C(=C\c2ccc(-c3cccc(C(=O)O)c3)o2)C(=O)N=C2SC=C(c3ccccc3)N12	APE1 inh-1 40µM, RECQ1 inh-1 inconclusive, FEN1 inh-1 32µM, Tb PGK inh inconclusive | APE1 inh-2 40µM | RECQ1 inh-2 inconclusive | FEN1 inh-2 67
C=C1C=C(C(F)F)n2ncc(C(=O)Nc3ccc(C(C)CC)cc3)c2N1 (stereo unspecified)	none (no result: BLM inh-1, RECQ1 inh-1, GLS inh, FEN1 inh-1, Tb PGK inh)
O=C1NC(=S)SC1=C1CCCC1	APE1 inh-1 10µM, BLM inh-1 inconclusive, RECQ1 inh-1 7.9µM, FEN1 inh-1 79µM | DNA dye displace inactive | EndoIV counter inactive | APE1 inh-2 inconclusive | APE1 FP inh inactive | RECQ1 conf inconclusive | RECQ1 ADP FP 45µM
